Compound activity: PubChem, National Center for Advancing Translational Sciences (NCATS)
Cycloheximide cs: counter-screen for Shiga toxin inhibitors: cycloheximide protein synthesis inhibition | max response, % | cell reporter, cycloheximide protein synthesis inhibition counterscreen | 300,000 tested, 12% active | AID 2314; in the data active = max response mostly above about 13%, no sharp cut-off; inactive = mostly below about 14%; also: read at 38.3 µM for the half of the compounds with a filed dose
LASV entry inh: Lassa virus entry inhibition | Lassa virus pseudotype entry inhibition, cell reporter | Potency, µM (titrated, usually from 37.9 µM), usual class: inhibitors | 300,000 tested, 1.2% active | AID 540256; calls by dose curve; tested in HEK293 cells; also: nearly all actives have a fitted effect of over 50% in size
Marburg entry inh: blocks Marburg virus binding to or entry into cells | 300,000 tested, 1.8% active | Marburg virus pseudotyped entry inhibition, cell reporter | Potency, µM (top dose mostly 37.8 µM), usual class: inhibitors; calls by dose curve; tested in HEK293 cells
Pf growth 48h: P. falciparum growth inhibition at 48 hours (one generation). 310,000 tested, 5.9% active. AID 504832. P. falciparum luciferase growth in erythrocytes, 48 h. Potency, µM (highest dose often 28.7 µM), hits mostly inhibitors
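Here the parasites carry a stable luciferase gene and grow inside erythrocytes in Albumax-based RPMI medium with compound for one erythrocytic cycle. Activity is scored as loss of luminescent signal.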
Pf growth 96h: inhibits malaria parasite growth, 96 h. P. falciparum luciferase reporter growth, 96 h. Potency, µM (highest dose often 28.7 µM), hits mostly inhibitors. 320,000 tested, 6.9% active. AID 504834
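Erythrocytes infected with luciferase-expressing P. falciparum were dispensed at 2% hematocrit and 0.05% parasitemia (final), then incubated with compounds 96 hours at 37 C in 5% CO2. Luminescence after detection reagent addition reported growth.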
Shiga inhibitor: blocks Shiga toxin action in Vero cells; Vero cells, Shiga toxin protein synthesis inhibition reporter; inhibition, % at 38.7 µM; 290,000 tested, 9.2% active; AID 2315; in the data active = inhibition mostly above about 28%, no sharp cut-off; inactive = mostly below about 43%
Each line names hits and unclear results; the compound was inactive in the other large screens. Rows were chosen to be rich in hits. Some 19% of all compounds tested hit in one or more screens of this group. Unless noted, calls follow the shape of the dose curve; as a rule, active = well fitted inhibition curve with a large enough effect; inconclusive = small, poorly fitted or top-dose-only effect, or another doubt; inactive = no such curve, though single readings can be large or run the other way.

CCOc1ccc2[nH]c(=O)c(CN(CCN3CCCC3)C(=S)Nc3ccccc3OCC)cc2c1	Pf growth 48h 6.6µM, Pf growth 96h inconclusive (no result: LASV entry inh, Marburg entry inh)
Clc1ccc(C2Nc3cccc4cccc(c34)N2)cc1	Pf growth 48h inconclusive
C[C@]12C/C(=C/O)C(=O)C[C@@H]1CC[C@@H]1[C@@H]2CC[C@@]2(C)[C@H]1CC[C@]2(C)O	Pf growth 96h inconclusive (no result: Cycloheximide cs, LASV entry inh, Marburg entry inh, Shiga inhibitor)
O=S1(=O)CCN2C(c3ccc4c(c3)CCCC4)=CSC2=N1	Marburg entry inh inconclusive, Pf growth 96h inconclusive
CCSc1nnc(NC(=O)/C=C/c2ccc3c(c2)OCO3)s1	none
Cc1ccc(S(=O)(=O)NN/C(=N/S(=O)(=O)c2ccccc2)c2ccccc2)cc1	none (no result: LASV entry inh, Marburg entry inh)
Cc1ccc(NC(=S)N=Nc2c(O)n(C)c3ccc(S(=O)(=O)N4CCOCC4)cc23)cc1C	Pf growth 48h 3.3µM
COCCCNC(=O)CNC(=S)N(Cc1ccccc1F)C1CCCCC1	Pf growth 96h inconclusive (no result: Pf growth 48h)
COc1ccc2c(c1)CCc1cc(C(=O)O)sc1-2	none (no result: LASV entry inh, Marburg entry inh)
S=C(Nc1ccccn1)Nc1ccccc1Cl	Cycloheximide cs 35, Shiga inhibitor 72
O=c1c2cc(Br)ccc2nc(-c2ccccc2)n1O	Cycloheximide cs 11 (no result: LASV entry inh, Marburg entry inh, Pf growth 48h)
CN(C)/C=C1/NC(=S)NC1=O	none
C=CCOc1ccc(/C=N\NC(N)=S)cc1	Pf growth 48h inconclusive (no result: LASV entry inh, Marburg entry inh)
COc1ccc2cc(C(=O)N3CCc4ccccc43)[nH]c2c1	Cycloheximide cs 34, Shiga inhibitor 100 (no result: LASV entry inh, Marburg entry inh)
O=C(c1ccc2c3n(nc2c1)-c1ccccc1CO3)N1CCOCC1	Cycloheximide cs 31, Shiga inhibitor 58 (no result: LASV entry inh, Marburg entry inh)
O=C(Nc1cccc(C(F)(F)F)c1)c1cc(Br)cc2c1OCC2	none
CCC(=O)Nc1cccc(-c2nnc(-c3ccccc3)o2)c1	LASV entry inh inconclusive (no result: Cycloheximide cs, Pf growth 48h, Pf growth 96h, Shiga inhibitor)
O=C(COC(=O)c1cccnc1Cl)NCCCc1ccccc1	none (no result: Cycloheximide cs, Shiga inhibitor)
COc1ccc(/C(C)=N/NC(=O)CNC(=O)c2ccco2)c(OC)c1	none
Clc1cccc2sc(N3CCOCC3)nc12	LASV entry inh inconclusive (no result: Cycloheximide cs, Pf growth 48h, Pf growth 96h, Shiga inhibitor)
CCn1c(CSc2ncccn2)nnc1SCC(=O)N1CCc2ccccc21	Pf growth 48h inconclusive, Pf growth 96h 4.7µM
CN(C)CC1CC/C(=C\c2ccc(O)cc2)C1=O (stereo unspecified)	LASV entry inh 11µM, Marburg entry inh inconclusive (no result: Cycloheximide cs, Pf growth 48h, Pf growth 96h, Shiga inhibitor)
C=CCN=C(SCC(=O)c1ccc(Cl)cc1)c1c(O)n(C)c(=O)n(C)c1=O	none (no result: LASV entry inh, Marburg entry inh)
N/C(=N\OC(=O)CCc1ccccc1)c1cccc(Br)c1	none
O=C(O)Cn1nc(-c2ccc(Cl)cc2)ccc1=O	LASV entry inh inconclusive, Pf growth 96h 13.1µM
CCCCCCC(=O)c1c(C)[nH]c(C(=O)OCC)c1C	Cycloheximide cs 30, Pf growth 48h inconclusive, Shiga inhibitor 81
CCOC(=O)C1=C(N)N(c2ccccc2)C2=C(C(=O)CCC2)C1c1cccnc1 (stereo unspecified)	Pf growth 96h 5.2µM
Cc1csc(NC(=O)Cc2ccc(F)cc2)n1	Cycloheximide cs 34, LASV entry inh inconclusive, Shiga inhibitor 77
Cc1ccc(CNC(=O)C2CC(c3cccc([N+](=O)[O-])c3)=NO2)o1 (stereo unspecified)	Cycloheximide cs 33, Shiga inhibitor 64 (no result: LASV entry inh, Marburg entry inh)
COc1ccc(CNc2ncc(-c3ccc(Cl)cc3)n2C)c(OC)c1OC	Pf growth 96h 2.9µM (no result: LASV entry inh, Marburg entry inh)
Cc1cc(C)n2nc(SCc3nc4ccccc4[nH]3)nc2n1	Pf growth 96h 7.4µM, Shiga inhibitor active (no result: LASV entry inh, Marburg entry inh)
CC1Oc2cc3c(-c4c(O)cc(O)c5c(O)c6c(cc45)OC(C)C(C)C6=O)c(O)cc(O)c3c(O)c2C(=O)C1C (stereo unspecified)	Pf growth 48h 0.37µM, Pf growth 96h 0.522µM (no result: LASV entry inh, Marburg entry inh)
Cc1ccccc1NS(=O)(=O)c1cc(C(=O)N2CCCC2)ccc1C	none
CCCn1cnc2scc(-c3ccc(C)c(C)c3)c2c1=O	Marburg entry inh inconclusive, Pf growth 96h 10µM
CC(=O)Nc1ccc(N=C(C2=C(O)c3ccccc3C2=O)c2ccccc2)cc1	Cycloheximide cs 44.0, Pf growth 96h inconclusive, Shiga inhibitor 63.3 (no result: LASV entry inh, Marburg entry inh)
COc1cccc(CNC(=O)CCCCCn2c(=S)[nH]c3ccc(N4CCOCC4)cc3c2=O)c1	Pf growth 48h inconclusive, Pf growth 96h inconclusive
O=C(O)CCC(=O)Nc1ccc(Br)cc1C(=O)c1ccccc1	none (no result: LASV entry inh, Marburg entry inh)
Cc1ccc(Cn2c(CN3CC(C)OC(C)C3)nc3c2c(=O)n(C)c(=O)n3C)cc1 (stereo unspecified)	none (no result: LASV entry inh, Marburg entry inh, Pf growth 48h)
COC(=O)CN(C#N)c1nc(OC)nc(N(C)C)n1	Marburg entry inh inconclusive
COCC(C)N1CCC(Oc2ccc(C(=O)NCc3ccccn3)cc2)CC1 (stereo unspecified)	Pf growth 96h 12µM
CCCN(CC(=O)Nc1ccccc1OC)C(=O)c1cc2ccccc2o1	Marburg entry inh inconclusive, Pf growth 96h inconclusive
O=C(CN1CCN(c2ccccn2)CC1)N(c1ccccc1)c1ccc2ccccc2c1	Marburg entry inh inconclusive, Pf growth 48h 12µM, Pf growth 96h 5.2µM
CCn1c(SCC(=O)c2ccc(C)cc2)nnc1-c1ccncc1	Pf growth 96h inconclusive (no result: Pf growth 48h)
CC(C)C(=O)N1CCN(c2ccccc2NC(=O)c2ccco2)CC1	LASV entry inh inconclusive, Pf growth 48h 4.7µM
CCc1ccccc1N(CC(=O)NCc1ccccc1)C(=O)CCC(=O)Nc1ccccn1	none
CCOc1cc(NC(=O)C2CC2)c(OCC)cc1NC(=O)c1ccccn1	LASV entry inh inconclusive, Marburg entry inh inconclusive, Pf growth 48h 14.7µM (no result: Pf growth 96h)
Cc1noc2ncnc(NCCc3ccccc3)c12	none (no result: Cycloheximide cs, Marburg entry inh, Pf growth 48h, Pf growth 96h, Shiga inhibitor)
CCOC(=O)C1(CCOc2ccccc2)CCN(Cc2ccc(O)c(OCC)c2)CC1	LASV entry inh inconclusive, Marburg entry inh 11µM, Pf growth 48h 15µM
CC[C@H](C)[C@H](N)C(=O)N[C@H](C(=O)N[C@@H](CO)C(=O)N[C@@H](C)C(=O)N[C@H](C(=O)N[C@H](C(=O)NCC(=O)N[C@H](C(=O)N[C@@H](CC(C)C)C(=O)O)[C@@H](C)CC)C(C)C)C(C)C)[C@@H](C)CC	none (no result: LASV entry inh, Marburg entry inh, Pf growth 48h, Pf growth 96h)
O=C(C1CCN(Cc2cc(Cl)ccc2O)CC1)N1CCN(Cc2ccccc2)CC1	Marburg entry inh inconclusive, Pf growth 48h inconclusive
Cc1ccc(NC(=O)CN(c2ccc3c(c2)OCO3)S(=O)(=O)c2c(C)n[nH]c2C)cc1	none (no result: LASV entry inh, Marburg entry inh)
CC(C)c1ccc(/C=C/C(=O)N2CCOCC2)cc1	Cycloheximide cs 43, LASV entry inh inconclusive, Marburg entry inh inconclusive, Shiga inhibitor 28
CCOC(=O)C1CCN(C(=O)CN(C)S(=O)(=O)c2cc(C)ccc2OC)CC1	Pf growth 96h inconclusive
